Compound activity from PubChem BioAssay.
NLRP3 yeast inh: NALP3 inflammasome inhibitors in reconstituted yeast, primary screen, luminescence, uHTS | Yeast reconstituted NLRP3/ASC/caspase-1, beta-gal luminescence, 24 h | actives 0.39% (n = 330,000) | inhibition, % at 10 µM;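 active = inhibition of 50% or more; inactive = inhibition below 50%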
NALP1 inh: NALP1 inflammasome inhibitors in reconstituted yeast, colorimetric, S. cerevisiae, triplicate retest. inhibition, % at 10 µM. actives 0.61% (n = 280,000). S. cerevisiae NALP1/ASC/caspase-1 growth, X-gal OD620, 72 h; in the data active = inhibition mostly above about 24%, no sharp cut-off; inactive = mostly below about 32%
PolyA inhibitor: polyadenylation inhibitors in yeast reporter cells, primary screen, luminescence, S. cerevisiae. actives 0.02% (n = 300,000). S. cerevisiae SKY197-pL101 polyadenylation reporter, beta-gal luminescence; efflux-impaired pdr1/pdr3 knockout yeast; score 100 = 6 SD above DMSO. activity score, % at 12 µM. AID 1875, 2009;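 active = lowest replicate activity score at least 50, where 100 means six control SD above control mean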;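 also: yeast exposed to compound for 9 h at 30 °C; higher score means more reporter readthrough which indicates perturbed polyadenylation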
Mot1-301 SUMO: yeast Mot1-301 growth rescue at high temperature, primary screen, SUMOylation pathway inhibitor project, S. cerevisiae, ATP luminescence, 38.5C. growth rescue, % at 18.8 µM. S. cerevisiae Mot1-301 growth rescue; percent above DMSO median, 100 means doubled. actives 1% (n = 320,000);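 active = every valid replicate shows activation above 250% relative to neutral control wells; inactive = the rest, any valid replicate at or below 250%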
Numbers stand for hits; n = inactive; x = no result given; + = active, no number. In the library only some 1.8% were active in any assay of this set; here they are far more common.

SMILES	NLRP3 yeast inh	NALP1 inh	PolyA inhibitor	Mot1-301 SUMO
O=C1CN(C(=O)COC(=O)c2ccco2)c2ccccc2N1	n	x	x	n
CCNS(=O)(=O)c1ccc(OC)c(C(=O)NC2CCCCC2)c1	n	n	n	323
Cc1ccc(NC(=O)CC(=O)Nc2ccc(C)c(C)c2)cc1C	n	n	n	n
Cc1ccc(S(=O)(=O)NC2CCCC2)cc1C	n	39	n	n
CC(=O)c1ccc2c3c(ccc(O)c13)CC2	n	n	n	n
CN(C)CCNC(=O)c1ccc2c(c1)NC(=O)c1ccccc1S2	n	n	n	335.7
COCCNC(=O)C(c1cccs1)N(Cc1ccccc1)C(=O)Cn1nnc2ccccc21 (stereo unspecified)	n	n	n	284
Cc1cc(=O)[nH]c(SCCCOc2ccc(F)cc2)n1	n	41	n	x
COc1ccccc1CNC(=O)COC(=O)CSc1ccc(Cl)cc1	n	x	n	n
O=C(NNC(=S)NC1CC2C=CC1C2)c1cccnc1 (stereo unspecified)	n	n	66.0	n
C/C(=N\Nc1ccc(Cl)cc1)c1c(O)cc(C)oc1=O	n	n	n	332
CCCCc1cc(=O)oc2cc(OC(C)C(=O)NCc3ccccn3)c(Cl)cc12 (stereo unspecified)	n	n	n	n
Cc1ccc(NC(=O)/C=C\C(=O)NCC(=O)O)cc1C	n	57	n	n
CCOc1ccc(S(=O)(=O)Nc2ccc3c(c2)c2c(n3S(=O)(=O)c3ccc(OCC)cc3)CCCC2=O)cc1	n	n	n	876.9
COc1ccccc1C(=O)OCC(=O)Nc1cc(S(=O)(=O)N2CCOCC2)ccc1N1CCCC1	n	n	n	407
CCOCc1c(C(=O)Nc2cc(OCC)c(N3CCOCC3)cc2OCC)oc2ccccc12	n	36	n	n
Cc1ccc(-n2ncc3c(NCc4ccccc4)ncnc32)cc1	n	41	n	x
O=S(=O)(Cc1ccccc1Cl)N1CCN(Cc2ccc3c(c2)OCO3)CC1	n	n	n	277
CCOC(=O)c1cc(NC(=O)Nc2ccccn2)c(C)nc1C	n	n	n	n
CCC(NC(=O)c1ccccc1NC(=O)c1ccccc1)C(=O)OC (stereo unspecified)	n	n	n	n
Cc1cccc(OCC(=O)Nc2sc3c(c2C#N)CCC3)c1	n	n	n	n
O=C(Oc1ccc2c(=O)c(Oc3ccc4ccccc4c3)coc2c1)c1cncc(Br)c1	n	n	n	n
CCCCCCC(=O)N(O)C1CC(=O)N(c2ccc(Br)cc2)C1=O (stereo unspecified)	n	n	n	338
Cn1cc(CN2CCN(c3ccccc3)CC2)c2ccccc21	n	26	n	n
COc1ccc2nc(NC(=O)c3ccccc3[N+](=O)[O-])sc2c1	n	30	n	n
SMILES	NLRP3 yeast inh	NALP1 inh	PolyA inhibitor	Mot1-301 SUMO
COc1ccccc1C(=O)N/N=C/c1cnc2ccccc2n1	n	n	n	n
CCOc1ccc(C(=O)O)cn1	n	n	n	n
CCCCSc1nnc(-c2ccccc2)c2ccccc12	n	n	n	n
O=C(NC(=S)Nc1ccc(Br)cc1)C1CCCCC1	n	n	n	n
COc1cccc2cc(-c3nc4ccccc4o3)c(=O)oc12	n	n	102.7	n
Cc1ccc(C(=O)N/N=C\c2ccncc2)s1	n	n	n	n
COc1ccc(NS(=O)(=O)c2cccc(C(=O)NNC(=O)c3cccc(NC(C)=O)c3)c2)cc1	n	x	n	n
CSCc1nc2sc(C(=O)Nc3nc(C)cs3)c(C)c2c(=O)[nH]1	n	n	n	n
CC1=NN(c2nc(-c3ccc(C)cc3)cs2)C(=O)C1N=Nc1ccc(C(N)=O)cc1 (stereo unspecified)	x	n	n	441
C#CCN(C)CCCOc1ccc(Cl)cc1Cl	n	56	n	n
CC(C)c1ccc(N=C2NN=C(c3cccs3)CS2)cc1	n	38	n	n
CC(=O)c1c(O)c2ccccc2n(C(C)C)c1=O	n	31	n	n
O=C(O)Cc1sc(-c2ccccc2)nc1-c1ccccc1	n	n	n	n
CCCCNC(=O)C1CCN(Cc2ccccn2)CC1	n	n	n	303
O=C1CN(C(=O)COc2ccc(Br)cc2F)c2ccccc2N1	n	n	n	n
CCOC(=O)C1CCN(C(=O)/C(=C/c2ccccc2)NC(=O)c2ccccc2)CC1	n	n	n	n
C/C(=N\NC(=O)c1cccs1)c1c(O)cc(C)oc1=O	n	n	n	n
Cc1ccc(Nc2cc(C)nc3c(C)cccc23)cc1	n	n	n	n
COc1ccccc1OCC(=O)NC1CCCc2ccccc21 (stereo unspecified)	n	n	n	n
CC(C)(C)NC(=O)C(=O)NCc1ccccn1	n	n	n	n
Cc1ccc(CCNC(=O)CNS(=O)(=O)c2ccc3nc(C)sc3c2)cc1	n	n	n	n
CC(=O)SC(C[N+](=O)[O-])c1cn(C(C)=O)c2ccccc12 (stereo unspecified)	n	n	n	404
COCCN1Cc2cccc(C(=O)Nc3cccc(-c4nc5ccccc5[nH]4)c3)c2C1=O	n	x	n	n
Cc1ccc(S(=O)(=O)N(C)Cc2nc(-c3ccncc3)no2)cc1	n	n	n	n
CN1CCN(C(=O)CCN2C(=O)/C(=C/c3cccc(Br)c3)SC2=S)CC1	n	n	n	n
SMILES	NLRP3 yeast inh	NALP1 inh	PolyA inhibitor	Mot1-301 SUMO
CCOC(=O)c1nnn(-c2nc(OC)nc(N3CCCC3)n2)c1-c1ccccc1	n	n	n	n
COC(=O)N1[C@H](Cc2ccccc2)C=C[C@]1(C)C(=O)NCc1ccccn1	n	n	n	n
COc1cc(NC(C)CCCN)c2ncccc2c1Oc1ccccc1 (stereo unspecified)	n	58	n	x
Cc1cc(C)c(NC(=O)C2CCCN2CCC(C)C)c(C)c1 (stereo unspecified)	n	n	n	n
CC1(c2ccccc2)NC(=O)N(CC(=O)N2CCOCC2)C1=O (stereo unspecified)	n	36.5	n	n
Cc1nn(-c2ccccc2[N+](=O)[O-])c(=O)c2ccccc12	n	n	n	n
O=C1CC(c2ccccc2)Oc2cc(O)cc(O)c21 (stereo unspecified)	n	n	n	n
COc1ccc(Nc2ccc3c(c2)=NC2(CCCCC2)[N+]=3[O-])cc1	n	40	n	n
O=C(O)c1cc(NC(=O)c2ccccc2F)cc(NC(=O)c2ccccc2F)c1	n	n	n	n
CC(C)C(=O)c1cn(CC(=O)O)c2ccccc12	n	26	n	n
CCOC(=O)C(=O)NNc1ccc(Cl)cc1	n	50	n	n
O=C(Nc1nc2ccc(Cl)cc2s1)c1ccco1	n	n	n	n
CC(=O)N(Cc1ccc(Cl)cc1)c1cnccn1	n	n	n	n
CCOc1ccc(Nc2nc(Cc3nnc(SCC(=O)N(CC)CC)n3C)cs2)cc1	n	n	n	n
CCN1CCN(CCCNC(=O)Cn2cc3c(n2)CCCC3)CC1	n	43.8	n	n
Brc1ccc(-c2nnc3ccc(N4CCN(c5ccccc5)CC4)nn23)cc1	n	30	n	n
O=S(=O)(NCC(Nc1ccccc1)c1ccccc1)c1ccc(Cl)cc1 (stereo unspecified)	n	n	n	n
